# F508del corr = CFTR F508del correction in bronchial cells; CFBE cells, YFP halide quenching; stimulated with forskolin plus potentiator P3; % fluorescence drop versus neutral controls; activity (quench increase), % at 7.58 µM; hit rate 0.36% among 350,000;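 active means mean added fluorescence quench of at least 8% versus neutral control, with both replicates also reaching 8%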;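 further: cells transiently co-express mutant CFTR-F508del with the halide-sensitive YFP; corrector assay measuring rescue of mutant channel to the surface after 24 h compound exposure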
# ATG4B inhibitor = ATG4B (human) cysteine protease inhibition; Q9Y4P1; ATG4B cleavage of LC3-PLA2, NBD-HPC fluorescence, 1 h; inhibition, % at 8.33 µM; hit rate 0.51% among 340,000; in the data active means inhibition above about 40%
# Target sequence (Q9Y4P1 whole entry, looked up): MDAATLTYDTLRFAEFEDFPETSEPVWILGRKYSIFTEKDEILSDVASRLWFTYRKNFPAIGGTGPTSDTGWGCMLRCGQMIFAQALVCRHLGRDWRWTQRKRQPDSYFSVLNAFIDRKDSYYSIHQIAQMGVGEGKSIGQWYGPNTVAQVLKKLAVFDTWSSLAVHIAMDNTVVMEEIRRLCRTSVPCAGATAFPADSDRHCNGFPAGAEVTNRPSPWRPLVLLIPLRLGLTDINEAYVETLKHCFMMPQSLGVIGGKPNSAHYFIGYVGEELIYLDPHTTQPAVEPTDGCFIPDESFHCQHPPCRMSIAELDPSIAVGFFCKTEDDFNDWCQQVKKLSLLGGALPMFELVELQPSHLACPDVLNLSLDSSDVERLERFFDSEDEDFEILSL
# SKN-1 block = blocks SKN-1 activity in C. elegans; C. elegans VP596 Pgst-4::GFP/RFP ratio, acrylamide-induced, 24 h; inhibition, % at 21.8 µM; hit rate 0.49% among 360,000;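 active means interference check ratio from 0.5 to 1.5 plus GFP to RFP signal ratio inhibition reaching or exceeding a fixed threshold, cut at about 30% in these data, passing the limit was not always enough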
# CendR NRP1 mod = alters CendR peptide binding to human NRP-1 | O14786 | FAM-RPARPAR peptide binding to NRP-1, fluorescence polarization | inhibition, % at 25 µM | hit rate 0.85% among 360,000 | AID 602438;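 active means inhibition or corrected inhibition above about 18%, plus a signal ratio from 0.5 to 1.5, limit read from the data, passing the limit was not always enough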
# MPTP inh = permeability transition pore inhibition | isolated mouse mitochondria, Ca2+ swelling absorbance, 30 min | inhibition, % at 10 µM | hit rate 1.4% among 360,000;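 active means inhibition of 50% or more, scaled per plate between neutral and stimulator controls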;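 further: 0% = DMSO wells given calcium and 100% = 1 mM EGTA wells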
# The depositor's hits bear a star; nt = not tested or not shown. Hits are enriched below; roughly 2.7% of the tested compounds scored in any of these assays.
SMILES,F508del corr,ATG4B inhibitor,SKN-1 block,CendR NRP1 mod,MPTP inh
CC1Cc2ccccc2N1C(=O)C1CCN(S(=O)(=O)Cc2ccccc2)CC1 (stereo not drawn),nt,14,32*,7,1
COCC#Cc1ccc2c(c1)O[C@@H](CN(C)Cc1ccc(F)cc1)[C@@H](C)CN([C@@H](C)CO)S2(=O)=O,1,nt,nt,nt,nt
C=CCN=C(NC#N)SCc1ccccc1,nt,-7,-21,36*,1
O=C(Nc1cccnc1)c1cc(-c2ccc3c(c2)OCO3)on1,nt,-2,39*,-26,-3
CCOc1ccc(NC(=S)Nc2ccc(OCc3ccccc3)cc2)cc1,nt,1,2,-17,0
Cc1c(OC(C)C(=O)NCc2ccccn2)ccc2c3c(c(=O)oc12)CCC3 (stereo not drawn),2,2,15,23*,-1
O=C(C[C@@H]1CC[C@H](NC(=O)c2ccccn2)[C@@H](CO)O1)NCc1cc(F)cc(F)c1,-1,nt,nt,nt,nt
C[C@@H]1CN([C@@H](C)CO)C(=O)Cc2cc(NC(=O)Nc3ccccc3)ccc2O[C@H]1CN(C)S(=O)(=O)c1ccc(Cl)cc1,-5,nt,nt,nt,nt
COc1nc(C)cc(C)c1S(=O)(=O)c1ccccc1C,2,-2,8,14,0
COc1cccc(CNC(=O)CSc2nc3ccc(C)cc3[nH]2)c1,8.4*,0,-12,8,1
CCCCC(=O)NC(c1ccc(Cl)cc1)c1ccc2cccnc2c1O (stereo not drawn),2,7,35,-2,3
COc1cccc(NC(=O)N(C)C[C@H]2OCc3ccccc3-c3c(n(C)c4ccccc34)C(=O)N([C@@H](C)CO)C[C@@H]2C)c1,-1,nt,nt,nt,nt
O=C(NN1C(=O)/C(=C/C=C/c2ccco2)SC1=S)c1ccccc1O,-1,70*,7,-241,4
COc1ccc(C(=O)NCc2ccc3c(c2)OCO3)cc1,0,3,7,0,0
C[C@H]1CN([C@@H](C)CO)C(=O)c2cc(NS(=O)(=O)c3cccs3)ccc2O[C@H]1CN(C)S(C)(=O)=O,-2,nt,nt,nt,nt
Cn1c(SCC(=O)NNC(=O)c2ccccc2)nnc1C1CC1,0,3,9,24*,-2
C[C@@H](NC(=O)c1nc[nH]c1C(=O)N1CCN(c2ccccc2)CC1)c1ccccc1,-2,-8,10,22*,0
O=c1c2ccccc2ccc2ccccc12,-3,3,35*,-1,0
COC(=O)n1c(=O)oc2ccccc21,nt,3,-1,26*,0
CCOc1ccc(-c2cnc3ccccc3n2)cc1,-3,-5,35*,-1,1
Cc1cc2c(nc1C)CCCN2S(=O)(=O)c1ccc(C(F)(F)F)cc1,2,nt,nt,nt,nt
CC(Sc1ccccc1)C(=O)Nc1ccc(N2CCOCC2)cc1 (stereo not drawn),nt,-15,15,-1,0
CCCNC(=O)N1C[C@@H]2[C@H](c3ccccc31)[C@H](CO)N2Cc1ccc(OC)cc1,8.2*,nt,nt,nt,nt
C[C@H]1CN([C@@H](C)CO)C(=O)c2cccc(NS(=O)(=O)c3ccccc3)c2O[C@H]1CN(C)C(=O)Nc1ccc(C(F)(F)F)cc1,1,nt,nt,nt,nt
CCN(CC)C(=O)Cn1cc(S(=O)(=O)Cc2cccc([N+](=O)[O-])c2)c2ccccc21,0,-4,10,24*,-1
SMILES,F508del corr,ATG4B inhibitor,SKN-1 block,CendR NRP1 mod,MPTP inh
CCCCCCCCNC(=O)C(CCC(=O)OCc1ccccc1)NC(C)=O (stereo not drawn),nt,11,53*,9,0
COc1cc([N+](=O)[O-])cc(/C=N/NC(=O)C(C)Nc2cccc(C)c2)c1O (stereo not drawn),nt,5,-1,-5,-1
CCOc1ccccc1OCC(=O)NN1Cc2ccccc2C1=N,nt,-11,16,19*,0
COC(=O)c1c(NC(=O)COC(=O)c2ccc(O)cc2)sc2c1CCCCC2,-2,-2,3,-4,41
O=C(c1cccnc1)N1CC(=O)N2[C@H](CO)[C@@H](c3ccc(C#CCC4CCCC4)cc3)[C@H]2C1,2,nt,nt,nt,nt
COc1ccc(CN(C)C[C@H]2OCCCC[C@@H](C)Oc3ccc(NC(=O)C4CCCCC4)cc3C(=O)N([C@H](C)CO)C[C@@H]2C)cc1,-1,nt,nt,nt,nt
COc1ccc(OC)c2[nH]c(C(=O)N/N=C/c3ccccc3O)cc12,14*,5,5,6,1
CCOC(=O)c1cn(CC)c2cc(N3CCCCC3)c(F)cc2c1=O,nt,-11,-1,1,-1
CO[C@H]1CN(C)C(=O)c2cc(NS(=O)(=O)c3cn(C)cn3)ccc2OC[C@H](C)N(CC2CC2)C[C@H]1C,3,nt,nt,nt,nt
CCOc1cc(C(c2c(C)[nH][nH]c2=O)c2c(C)[nH][nH]c2=O)ccc1OS(=O)(=O)c1ccc(C)cc1,nt,-6,46*,1,-2

# Source: PubChem
